# Tests used:
# Format in all cases: functional
# [1] = target: Solute carrier family 2, facilitated glucose transporter member 1 (Homo sapiens) (UniProt P11166); experiment: ST_JUDE_LEISH: Cytotoxicity at 2uM final concentration against transgenic Leishmania Mexicana promastigotes LmGLUT1 that are glucose transport deficient and complemented with the human glucose transporter GLUT1. Activity is measured by DNA content using SYBR green in vitro
# [2] = target: Hexose transporter 1 (Plasmodium falciparum) (UniProt O97467); experiment: ST_JUDE_LEISH: Cytotoxicity at 2uM final concentration against transgenic Leishmania Mexicana promastigotes LmPfHT that are glucose transport deficient and complemented with the Plasmodium falciparum hexose transporter. Activity is measured by DNA content using SYBR green in vitro
# [3] = target: Glucose transporter (Leishmania mexicana) (UniProt O61059); experiment: ST_JUDE_LEISH: Cytotoxicity at 2uM final concentration against transgenic Leishmania Mexicana promastigotes LmGT2 that are glucose transport deficient and complemented with the L. Mexicana glucose transporter 2. Activity is measured by DNA content using SYBR green in vitro
# Solute carrier family 2, facilitated glucose transporter member 1 (Homo sapiens), sequence (P11166 whole entry): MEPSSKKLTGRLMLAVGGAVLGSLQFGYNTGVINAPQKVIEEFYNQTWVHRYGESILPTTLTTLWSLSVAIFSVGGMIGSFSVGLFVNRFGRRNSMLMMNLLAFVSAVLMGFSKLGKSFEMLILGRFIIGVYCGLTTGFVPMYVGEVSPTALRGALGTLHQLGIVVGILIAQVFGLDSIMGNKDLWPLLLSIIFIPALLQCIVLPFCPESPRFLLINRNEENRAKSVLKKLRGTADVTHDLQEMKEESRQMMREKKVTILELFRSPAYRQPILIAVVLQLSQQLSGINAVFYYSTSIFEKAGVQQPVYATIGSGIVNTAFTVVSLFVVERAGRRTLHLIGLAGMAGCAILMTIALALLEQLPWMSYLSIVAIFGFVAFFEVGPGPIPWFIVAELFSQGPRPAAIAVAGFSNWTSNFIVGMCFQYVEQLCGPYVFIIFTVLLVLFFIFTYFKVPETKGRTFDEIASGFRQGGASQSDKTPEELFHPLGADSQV
SMILES,inhibition [1] [%],inhibition [2] [%],inhibition [3] [%]
COc1ccc(NC(=O)Nc2cccc(-c3ccncc3)c2)cc1N1CCN(C)CC1,6.92,7.39,7.22
CC(C)NC(=N)NN=Cc1ccc(Cl)c(Cl)c1,5.7,2.99,0.07
CS(=O)(=O)NCCCNCc1cccc(-c2csc(-c3nc4ccccc4[nH]3)c2)c1,-0.84,-0.51,-0.84
COc1cc2nc(NCCCO)nc(Nc3ccc(Oc4ccccc4)cc3)c2cc1OC,6.51,6.09,4.69
COc1ccccc1N1CCN(Cc2c(O)ccc3cc(Br)ccc23)CC1,5.54,4.31,6.16
Oc1c(C(Nc2nc3ccccc3s2)c2ccc(OC(F)F)cc2)ccc2cccnc12 (centres undefined),4.38,0.37,-1.77
NC(=O)c1cnc2cc(-c3ccoc3)ccc2c1Nc1ccc(NC(=O)Nc2ccccc2Cl)cc1,2.28,0.16,-3.01
COc1ccc(NC(=O)/C=C/c2ccccc2Cl)cc1OCCN1CCC(N2CCCCC2)CC1,7.74,7.17,7.17
Cc1cc(NC(=O)c2ccco2)ccc1OC1CCN(Cc2ccccc2)CC1,0.52,4.72,1.9
COc1ccc2nc3cc(Cl)ccc3c(Nc3ccc(Sc4ccc(Nc5c6ccc(Cl)cc6nc6ccc(OC)cc56)cc4)cc3)c2c1,3.47,4.48,3.6
CC(C)CCCC(C)(C)NC[C@@H](O)[C@H](Cc1ccccc1)NC(=O)c1cccc(CCC2CC2)c1,3.16,4.54,4.06
COc1ccc(CCN2CCC(CN(C)Cc3cnn(-c4ccccc4)c3)CC2)cc1,4.24,6.13,7.63
Oc1ccc(CN2CCC(N3CCN(CCc4ccccc4)CC3)C(O)C2)cc1Cl (centres undefined),1.3,-0.2,2.61
COc1cc(-c2nc(-c3ccc([N+](=O)[O-])cc3)c(-c3ccccc3)[nH]2)cc(OC)c1O,3.48,5.84,5.26
CNC(=O)/C=C/c1cc(NC(=O)Nc2ccnc3c(Br)cccc23)ccc1OC,3.51,2.22,0.98
CCN(CC)CCOc1ccc(C(O)(C#CC(O)(c2ccc(C)cc2)c2ccc(OCCN(CC)CC)cc2)c2ccc(C)cc2)cc1 (centres undefined),7.79,8.63,1.02
FC(F)(F)c1ccc2[nH]ccc(=NN=Cc3cccnc3)c2c1,1.46,1.75,5.22

SMILES,inhibition [1] [%],inhibition [2] [%],inhibition [3] [%]
NCc1ccc(-c2ccc3c(N)nccc3c2)cc1,-3.43,0.57,0.41
O=C(Nc1ccc(-c2cccc(CN3CCC(O)CC3)c2)cc1)c1cccc(Cl)c1,24.1,17.8,16.8
Cc1noc(C)c1CN1Cc2ccccc2OC2(CCN(Cc3c[nH]c4cnccc34)CC2)C1,-0.38,-0.56,2.32
CCCCc1ccc(-c2ccc3[nH]c(C)c(Br)c(=O)c3c2)cc1,3.02,3.88,2.44
CC(C)Sc1nc2c(c(=O)n1Cc1ccco1)C1(CCCC1)Cc1ccccc1-2,6.99,4.28,6.08
CC(Cc1ccc(NC(=O)c2ccc(CNCc3ccccc3)cc2)cc1)N(CCc1cccc(Cl)c1)C(=O)OC(C)(C)C (centres undefined),6.08,4.74,3.04
CC(C)CN1CCC(COc2ccc3ncn(-c4cc(O[C@H](C)c5ccccc5C(F)(F)F)c(C(N)=O)s4)c3c2)CC1,77.7,74.7,60.6
CN1CCN(CCCNCc2cccc(-c3ccc(CNCCc4ccccc4)cc3)c2)CC1,2.41,3.07,1.49
CC(=O)NC1=NC(C)(C)N(OCc2ccc(Cl)c(Cl)c2)C(NC(C)=O)=N1,-0.21,-0.25,-1.61
Nc1nccc2ccc(-c3ccc4nccn4c3)cc12,3.49,3.17,4.92
CCOc1ccc2[nH]c(C)cc(=NN=Cc3ccc(Cl)cc3)c2c1,-0.27,0.45,-1.27
O=C(NCC1CC1)C1Cc2c([nH]c3ccc(Br)cc23)C2(CCN(CCc3ccccc3)CC2)N1 (centres undefined),1.43,-0.28,1.33
Cc1cccc2nc(-c3ccc(-c4cccc(NC(=O)c5ccncc5)c4)cc3)[nH]c12,0.03,-0.47,1.08
Cc1noc(=O)c2ccc(NC(=O)C(O)(CSc3ccccc3)CC(C)C)cc12 (centres undefined),6.92,4.78,3.58
Cc1cccc2nc(-c3cccc(-c4cccc(NC(=O)Nc5ccsc5)c4)c3)[nH]c12,4.96,4.46,6.15
O=S(=O)(Nc1cccc(CCN2CCC(N3CCCCC3)CC2)c1)c1cccc(C(F)(F)F)c1,0.17,3.24,0.82
